A selection: hits, their analogues and other compounds. The true share with any hit is near 4.2%.
tim10-1 inh = tim10-1 yeast growth inhibition. 330,000 tested, 2.2% active. S. cerevisiae tim10-1 ts strain growth, BacTiter-Glo, 24 h. inhibition, % at 20 µM. AID 463190;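 active means inhibition of at least 40%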;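 further: mutant grown at 25 °C; 0% = DMSO wells with yeast and 100% = wells holding no yeast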
NALP3 yeast inh = NALP3 inhibition in yeast | inhibition, % at 10 µM | AID 2825 | 330,000 tested, 0.39% active | Yeast reconstituted NLRP3/ASC/caspase-1, beta-gal luminescence, 24 h;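 active means inhibition of 50% or more; inactive means inhibition below 50%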;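 further: plate controls were induced DMSO wells for no effect and uninduced yeast grown without galactose for full effect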
TIM10 inh = inhibits growth of TIM10 yeast strain | S. cerevisiae TIM10 strain growth, BacTiter-Glo luminescence, 24 h | inhibition, % at 10 µM | 330,000 tested, 1.4% active;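 active means inhibition of 40% or more at the single tested concentration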;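 further: wild-type TIM10 isogenic control strain grown at permissive 25 °C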
NALP1 yeast inh = inhibitors of NALP1 inflammasome in yeast; AID 2071; 280,000 tested, 0.61% active; S. cerevisiae NALP1/ASC/caspase-1 growth, X-gal OD620, 72 h; inhibition, % at 10 µM; in the data active means inhibition mostly above about 24%, no sharp cut-off; inactive means mostly below about 32%
tim23-1 inh = inhibits growth of tim23-1 mutant yeast; 330,000 tested, 1.3% active; S. cerevisiae tim23-1 growth, BacTiter-Glo luminescence, 24 h; inhibition, % at 20 µM;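 active means growth inhibition of the mutant yeast at or above 50%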;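 further: temperature-sensitive mutant grown at 25 °C; plate controls were DMSO-treated mutant yeast for no effect and medium wells lacking yeast for full effect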
V-ATPase pH = yeast V-ATPase proton transport regulation by pHLuorin. S. cerevisiae, pHLuorin cytosolic pH fluorescence. response, % at 10 µM. 350,000 tested, 0.37% active. AID 504577; in the data active means response mostly above about 7.3%, no sharp cut-off; inactive means mostly below about 5.4%; further: actives read high
Starred values were filed as active, the others as inactive; . = not tested or not shown.

SMILES	tim10-1 inh	NALP3 yeast inh	TIM10 inh	NALP1 yeast inh	tim23-1 inh	V-ATPase pH
COc1ccc2cc3cc(C(=O)NC4CC4)sc3nc2c1	4	19	15	19	3	1
CCCCN(C)CCNS(=O)(=O)c1ccc2c(c1)n(C)c(=O)c(=O)n2C	-24	8	-4	-17	-10	18*
CC1CCc2nc3ccccc3c(C(=O)OCC(=O)N3CCc4ccccc43)c2C1 (stereo unspecified)	8	13	15	-19	3	16*
CC(C)NC(=O)C(=O)NNC(=O)C12CC3CC(CC(C3)C1)C2	20	25	-1	-103	3	-4
O=C(O)CSc1nnc(-c2ccc3c(c2)OCO3)o1	0	14	1	3	11	-6
COc1ccc(C2CC(C(F)(F)F)n3nc(C(=O)O)cc3N2)cc1 (stereo unspecified)	7	4	-5	10	13	1
CCCCN(C)CCNC(=O)c1cn(C)c(=O)c2c1c1ccccc1n2C	18	8	-13	42*	13	1
O=C(/C=C/c1cccc([N+](=O)[O-])c1)NCCSCc1ccccc1Cl	36	13	36	19	41	2
CCN1CCN(c2cc(C)c3cc(NC(=O)c4ccccc4F)ccc3n2)CC1	.	.	.	37*	.	.
O=C(NCCO)c1ccc2c3n(nc2c1)-c1ccccc1CO3	13	10	11	21	5	-3
Cc1ccc(OCCC(=O)N2CCN(c3ccc(O)cc3)CC2)cc1	-36	24	13	38*	21	-5
O=C(Nc1nnc(-c2cccs2)o1)c1cccc(Oc2ccccc2)c1	19	30	1	38*	46	1
CCOC(=O)N1CCN(S(=O)(=O)c2ccc(C(=O)Nc3nnc(C4CC4)o3)cc2)CC1	-1	-12	-9	34	-4	-2
O=C(Nc1nnc(SCC(=O)N2CCCc3ccccc32)s1)c1cccc2ccccc12	17	-6	7	18	6	1
CCCCCCCCCC[n+]1cccc2c3ccccc3ccc21	.	.	.	26*	.	0
CCOc1ccc(/C=C2\C(=O)c3ccccc3OC2c2ccccc2)cc1 (stereo unspecified)	24	22	20	28*	19	-1
O=C(Nc1ccc(F)cc1)c1ccc(C(=O)N2CCOCC2)cc1	17	9	11	.	8	3
COc1ccc(CNC(=O)Cn2c(=O)oc3ccccc32)cc1OC	-2	14	3	43*	3	6
Cc1cc(=O)n(C)c(=O)n1CCCCCCOc1ccc([N+](=O)[O-])cc1	18	24	-2	8	6	.
Cc1ccc(-c2nn(-c3ccccc3)cc2CO)cc1	3	26	9	18	21	-1
COC(=O)C1=C(CN2CCSCC2)NC(=O)NC1c1cc(C)ccc1C (stereo unspecified)	18	8	10	25	18	-3
C/C=C/C(=O)OCC(=O)Nc1cccc(Br)c1	3	-8	4	2	-19	0
O=C(CNc1ccccc1)Nc1ccc(F)cc1	2	25	3	28*	14	3
COC(=O)CN(c1cc(OC)ccc1OC)S(=O)(=O)c1ccc(OC)c(OC)c1	20	15	14	29*	-1	-2
COc1ccc(C/C(O)=C(\C#N)c2nc3ccccc3[nH]2)cc1OC	-7	22	11	-7	-4	0
SMILES	tim10-1 inh	NALP3 yeast inh	TIM10 inh	NALP1 yeast inh	tim23-1 inh	V-ATPase pH
COc1ccc(OCCCN(C)Cc2ccccc2)cc1	-5	21	4	38*	-23	-2
COc1ccc(CNC(=O)COC(=O)CCOc2ccccc2)cc1	25	8	-10	22	4	1
COC(=O)c1cc(=O)n(Cc2ccc(OC)c(OC)c2)c(=Nc2ccc(F)cc2)s1	16	29	1	40*	16	0
CC(=NCCc1ccccc1)C1=C(O)CSC1=O	21	20	-17	36	8	-4
COc1ccccc1C(=O)OCC(=O)NC1CCCC1	17	2	-8	2	-1	259*
COc1ccc(CC2(CO)CCN(Cc3cccc(OC)c3OC)CC2)cc1	24	-2	-18	26	-1	15*
CCOc1ccc(NS(=O)(=O)c2cc(OC)ccc2OC)cc1	13	31	15	14	16	2
CC(=O)N1CCN(c2ccccc2NC(=O)c2cc(Br)ccc2Cl)CC1	3	14	4	-10	7	18*
COc1ccc(CNC(=O)c2cc3c(=O)n4cccc(C)c4nc3n(CC3CCCO3)c2=N)cc1 (stereo unspecified)	2	25	2	36*	10	2
O=C(COc1ccc(Cl)cc1)OCC(=O)N1CCCc2ccccc21	23	16	18	23	22	4
CN(C)CCN1C(=O)C(=O)/C(=C(/O)c2ccc(OCc3ccccc3)cc2)C1c1ccncc1 (stereo unspecified)	.	.	.	35*	.	4
Cc1nc(-c2ccccc2)nc(Cl)c1Cl	0	-16	4	33*	2	3
CCNC(=O)COC(=O)c1cc(-c2ccc(OC)cc2)nc2ccccc12	18	26	20	2	42	1
CCOP(=O)(/C(C#N)=C(/O)c1ccccc1)c1ccccc1 (stereo unspecified)	-6	5	1	11	-3	-1
COc1cc(-c2c(NC(=O)c3ccco3)oc3c(C)cccc3c2=O)cc(OC)c1OC	7	14	13	12	14	4
CN1C/C(=C/c2ccncc2)C(=O)/C(=C/c2ccncc2)C1	0	7	-5	66*	14	-3
COc1cccc(C(=O)NCC(=O)OCC(=O)Nc2ncc(Cl)cc2Cl)c1	9	-3	-1	-5	10	1
CN(CC(=O)Nc1ccc(Cl)cc1)S(=O)(=O)c1cccc2cccnc12	33	16	21	37*	42	-1
C(=N\Nc1ccc(-n2ccnc2)nn1)/c1ccccc1	-11	19	3	44*	-10	-3
Cc1c(Cc2ccccc2)sc(/N=C/c2ccc3ccccc3c2)c1C(N)=O	.	.	.	21	.	-1
CCS(=O)(=O)NCC(c1cccnc1)N1CCN(c2ccccc2)CC1 (stereo unspecified)	9	0	-3	30	5	21*
CC(=O)c1ccc(S(=O)(=O)NC2CCCCCCC2)cc1	36	36	13	28	32	3
CNC(=O)C(C#N)(Cc1cc(C(C)=O)ccc1OC)Cc1cc(C(C)=O)ccc1OC	-6	2	14	6	1	3
Cc1ccccc1Nc1nnc(SCC(=O)N(C)C2CCS(=O)(=O)C2)s1 (stereo unspecified)	-2	11	-7	22	13	16*

Screens (PubChem BioAssay)
